Assay results published in the supplement of paper PMC6555819.

Experiments:
Experiment in all cases: PBM binding z-score (relative to random genomic background probes); higher = stronger binding; sequences stand for … in GC…GCGATTGACAGCGTAGAATGAAGG
[1] = tested on: FXR:RXRa (NR concentration 270 nM, RXRa partner concentration 90 nM)
Outline: (§1)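 Ligand-free nuclear receptor dimers were applied to custom Agilent 4×180K protein-binding microarrays whose double-stranded probes carried direct-repeat seeds, single-nucleotide variants, half-site ablations and random human genomic background sequences in 34-nt variable regions. Incubation lasted 1 h. Binding z-scores were computed against the random background probes from regression-normalized fluorescence.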

[2] = tested on: LXRa:RXRa (NR concentration 270 nM, RXRa partner concentration 90 nM)
Outline: as §1

[3] = tested on: LXRa homodimer (NR concentration 270 nM)
Outline: as §1

[4] = tested on: LXRb:RXRa (NR concentration 270 nM, RXRa partner concentration 90 nM)
Outline: as §1

[5] = tested on: LXRb homodimer (NR concentration 270 nM)
Outline: as §1

[6] = tested on: PPARa:RXRa (NR concentration 270 nM, RXRa partner concentration 90 nM)
Outline: as §1

[7] = tested on: PPARg:RXRa (NR concentration 180 nM, RXRa partner concentration 90 nM)
Outline: as §1

[8] = tested on: PPARg:RXRa 270nM:90nM, anti-RXR (NR concentration 270 nM, RXRa partner concentration 90 nM)
Outline: as §1

[9] = tested on: PPARg:RXRa 30nM:10nM, anti-RXR (NR concentration 30 nM, RXRa partner concentration 10 nM)
Outline: as §1

[10] = tested on: PPARg:RXRa 90nM:30nM, anti-RXR (NR concentration 90 nM, RXRa partner concentration 30 nM)
Outline: as §1

[11] = tested on: PPARg:RXRa DBDmut IVT, anti-RXR (DBD mutation: RXRa K156A/R161A, NR concentration 270 nM, RXRa partner concentration 90 nM)
Outline: as §1

[12] = tested on: PPARg:RXRa IVT, anti-PPARg (NR concentration 270 nM, RXRa partner concentration 90 nM)
Outline: as §1

[13] = tested on: PPARg DBDmut:RXRa IVT, anti-PPARg (DBD mutation: PPARg1 K132A/R137A, NR concentration 270 nM, RXRa partner concentration 90 nM)
Outline: as §1

[14] = tested on: PPARg DBDmut IVT, anti-PPARg (DBD mutation: PPARg1 K132A/R137A, NR concentration 270 nM)
Outline: as §1

[15] = tested on: PPARg homodimer (NR concentration 180 nM)
Outline: as §1

[16] = tested on: PXR:RXRa (NR concentration 270 nM, RXRa partner concentration 90 nM)
Outline: as §1

[17] = tested on: PXR homodimer (NR concentration 270 nM)
Outline: as §1

[18] = tested on: RARa:RXR (NR concentration 270 nM, RXRa partner concentration 90 nM)
Outline: as §1

[19] = tested on: RARa homodimer (NR concentration 270 nM)
Outline: as §1

[20] = tested on: RARb:RXRa (NR concentration 270 nM, RXRa partner concentration 90 nM)
Outline: as §1

| Sequence | PBM binding z-score [1] | PBM binding z-score [2] | PBM binding z-score [3] | PBM binding z-score [4] | PBM binding z-score [5] | PBM binding z-score [6] | PBM binding z-score [7] | PBM binding z-score [8] | PBM binding z-score [9] | PBM binding z-score [10] | PBM binding z-score [11] | PBM binding z-score [12] | PBM binding z-score [13] | PBM binding z-score [14] | PBM binding z-score [15] | PBM binding z-score [16] | PBM binding z-score [17] | PBM binding z-score [18] | PBM binding z-score [19] | PBM binding z-score [20] |
| --- | --- | --- | --- | --- | --- | --- | --- | --- | --- | --- | --- | --- | --- | --- | --- | --- | --- | --- | --- | --- |
| CGAACTAGGTCATTGACAGGACACTGAATAGTAA | 4.3 | 3 | 0.64 | 2.25 | 0.377 | 4.54 | 7.31 | 6.14 | 3.7 | 5.66 | 8.02 | 7.96 | 2 | 1.46 | 2.02 | 1.66 | 0.493 | 2.18 | 0.218 | 3.69 |
| TCTTATAGGTAAAAGGTGAAAGTCGGTGTGGTAA | 2.14 | 2.25 | 0.401 | 2.19 | 0.39 | 5.39 | 8.99 | 8.57 | 8.65 | 9.86 | 5.43 | 5.26 | 1.47 | 1.32 | 3.07 | 1.92 | 0.675 | 3.31 | 1.6 | 2.21 |
| GCAGACAGGTGAAAGGCAGGTAACTCAGGGTGGC | 0.0647 | 0.0817 | -0.103 | -0.00398 | -0.276 | 0.899 | 0.826 | 0.901 | -0.278 | 0.391 | 0.331 | 0.821 | -0.179 | -1.25 | 0.447 | -0.081 | -0.0558 | 0.332 | 0.233 | 0.812 |
| ATCTCTAGGTAAAGATAGATCAGTGAATGCAAAT | 0.447 | 0.581 | 0.166 | 0.000708 | 0.387 | 0.00369 | 0.763 | 0.278 | 0.36 | 0.457 | 1.89 | 1.61 | 0.429 | 1.24 | -0.283 | -0.396 | 0.0363 | -0.0575 | 1.14 | -0.27 |
| TAGCCTAGGTCAGATCGGGCCCGTATACGCTATA | 1.58 | 1.2 | -0.271 | 0.916 | -0.19 | 1.67 | 0.67 | 0.657 | -0.472 | 0.0407 | 0.295 | 1.06 | -0.496 | -0.614 | -0.129 | 0.189 | -0.808 | 1.16 | -0.649 | 3.02 |
| CCTAGTGGGCCAAAAAGGTCATTGATGCCGATAA | 3.3 | 4.12 | 3.05 | 3.87 | 0.134 | 4.56 | 3.16 | 3.97 | 1.73 | 3.24 | 3.84 | 4.01 | -0.411 | -0.658 | 3.24 | 4.65 | 3.02 | 4.62 | 1.5 | 3.94 |
| CGTCCAAGGTCCGAGAGGTCAGTGAATGCCGAGT | 2.4 | 1.89 | 1.06 | 1.86 | -0.631 | 2.26 | -0.135 | 0.688 | -0.759 | -0.083 | -0.0478 | 0.0193 | -1.25 | -0.955 | 2.31 | 3.19 | 1.56 | 2.87 | 0.494 | 3.23 |
| TCATATAAGTAAAAGGTGAAAGTCGGTGTGGTAA | 1.04 | 1.71 | 0.168 | 1.8 | 0.141 | 3.59 | 3.78 | 5.58 | 5.48 | 6.35 | 3.39 | 2.38 | 0.923 | 0.618 | 1.82 | 1.24 | 0.368 | 2.22 | 1.48 | 1.83 |
| CCTCGGAGGACAACAGGAGGTCAGAGCAGCCAGA | 1.3 | 1.9 | 1.9 | 1.4 | -0.432 | 2.01 | 0.586 | 0.217 | -0.349 | -0.371 | -0.204 | 0.388 | -0.931 | -1.16 | 1.41 | 2.05 | 0.438 | 2.23 | 0.698 | 2.87 |
